Screens from PubChem.
Hits are enriched below; roughly 11% of the tested compounds scored in any of these assays.
FLuc inh: blocks purified firefly luciferase enzyme activity; AID 1347043; actives 2.5% (n = 76,000); Potency, µM (series often up to 115 µM), most hits filed as inhibitors; purified P. pyralis luciferase, luminescence, biochemical; also: nearly all actives have a fitted effect of over 65% in size
Target sequence (P08659 whole entry, looked up): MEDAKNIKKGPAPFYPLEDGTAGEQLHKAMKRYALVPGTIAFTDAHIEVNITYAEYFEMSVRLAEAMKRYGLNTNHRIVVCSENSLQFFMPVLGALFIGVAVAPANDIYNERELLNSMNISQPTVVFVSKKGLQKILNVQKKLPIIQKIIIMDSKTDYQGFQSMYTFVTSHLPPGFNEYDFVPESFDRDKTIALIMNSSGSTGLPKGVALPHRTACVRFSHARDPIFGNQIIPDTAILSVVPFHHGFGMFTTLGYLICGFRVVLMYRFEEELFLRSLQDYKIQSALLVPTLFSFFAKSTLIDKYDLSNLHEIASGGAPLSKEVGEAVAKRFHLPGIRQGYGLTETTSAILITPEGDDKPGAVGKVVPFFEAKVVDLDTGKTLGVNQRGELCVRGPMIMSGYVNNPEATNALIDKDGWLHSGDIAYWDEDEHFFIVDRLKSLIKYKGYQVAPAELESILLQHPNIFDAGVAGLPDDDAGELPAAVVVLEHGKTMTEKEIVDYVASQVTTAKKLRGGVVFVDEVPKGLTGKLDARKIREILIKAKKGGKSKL
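Luminescence read by CCD imaging after purified firefly luciferase (10nM final) was added to substrate buffer holding 10uM D-luciferin and 10uM ATP, pH 7.5, pre-dosed with compound.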
hNpr1 antagonist: antagonists of human natriuretic peptide receptor Npr1. HEK293 hNpr1 GloSensor cGMP, ANP-stimulated luminescence. Potency, µM (top dose mostly 46.3 µM), without a hit: at the highest dose activity change, negative = inhibition, usual class: inhibitors. actives 1.6% (n = 76,000). P16066; calls by dose curve; also: nearly all actives have a fitted effect of over 60% in size
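HEK293 cells stably expressing human Npr1 and cGMP GloSensor pGS-40F, loaded 2 h with 2% GloSensor reagent, given compound 30 min at room temperature. Luminescence read before and 20 min after 0.1 nM hNppA.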
3T3 cytotox: kills NIH 3T3 cells; NIH 3T3 viability, CellTiter-Glo ATP luminescence, 48-72 h; actives 4.3% (n = 94,000); Potency, µM (titrated, usually from 96.7 µM), for inactives: at the top dose activity change, negative = cytotoxicity, most hits filed as inhibitors; also: nearly all actives have a fitted effect of over 55% in size
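Viability of NIH 3T3 cells after 48 or 72 hr compound treatment at 37 °C was assessed by CellTiter-Glo, with luminescence imaged following a 10 min room-temperature step.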
HEK293 tox: HEK 293 cell cytotoxicity | HEK 293 viability, ATP luminescence (CellTiter-Glo), 48-72 h | actives 6.6% (n = 94,000) | AID 1345083 | Potency, µM (doses to about 115 µM), without a hit: top-dose activity change, negative = cytotoxicity, most hits filed as inhibitors; also: nearly all actives have a fitted effect of over 60% in size
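CellTiter-Glo luminescence (cellular ATP) was read after 48 or 72 hr of compound exposure at 37 degree Celsius. Cells were HEK 293 plated at 250 cells/well.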
Numbers without * were called inactive; i = inactive; ? = inconclusive; · = no result shown; [ ] = another dose, or the depositor's remark. Unless noted, calls follow the shape of the dose curve; as a rule, active = well fitted curve in the direction sought with a large enough effect; inconclusive = small, poorly fitted or top-dose-only effect, or another doubt; inactive = no such curve, though single readings can be large; an effect the other way counts as inactive or inconclusive. % is scaled to controls: 0 for no effect and ±100 for the full control effect; potency is read from the fitted curve at half-maximal effect.

SMILES	FLuc inh	hNpr1 antagonist	3T3 cytotox	HEK293 tox
COc1ccc(C(=O)Nc2ccc3c(N4CCOCC4)ncnc3c2)c(C)c1	?	0%	22µM*	?
O=C(COc1ccccc1)N1CC(CNc2cccnc2)C2(C1)CN(c1ccccc1)C2 (stereo unspecified)	i	-12%[70.6 µM]	?	71µM*
COc1ccccc1-c1ccc(C(=O)N2CCC(NC(=O)Nc3ccc(Cl)cc3)CC2)cc1	·	·	?	32µM*
COc1ccc(OCC(O)CN2CCC(=O)N(Cc3ccccc3)Cc3cc4c(cc32)OCO4)cc1 (stereo unspecified)	·	·	?	45µM*
COc1cccc(CNC(=O)c2cc(-c3ccsc3)nc3c2cnn3C)c1	·	·	25µM*	56µM*
COc1ccc(C(=O)N2CC(Cn3c(C)cnc3-c3ccncc3)C2)cn1	·	·	-4%	i
COc1ccc(CC(=O)N2CCC3(CC2)CC(c2cccc(C(F)(F)F)c2)=NO3)cc1	·	·	?	40µM*
CCCCNC(=O)c1cccc2c1CCN2C(=O)Nc1ccc(C)cc1	?	1.4µM*	?	?
COc1ccc(NC(=O)N2Cc3[nH]cnc3C[C@H]2c2nc(-c3ccc(C)cc3)no2)cc1	63µM*	?	?	?
CC(C)NC(=O)N1CCC2(CC1)CC(CCOc1ccncc1)CCO2 (stereo unspecified)	·	·	-30%	-25%
Cc1cc(C(=O)N2CCC3(CC2)c2[nH]c4ccccc4c2CCN3C)n(C)n1	i	5%	-16%	40µM*
O=C(C1CCCN1C(=O)C1CC1)N1CCC(c2ccccc2)CC1 (stereo unspecified)	·	·	-34%[138 µM]	-19%[172 µM]
CC1=C[C@@H](CNC(=O)c2cnccn2)[C@H](C(C)C)C[C@H]1Cc1nc2ccc(F)cc2[nH]1	i	?	112µM*	71µM*
Cc1noc(-c2nnn3c2COC(c2ccc(F)cc2)C3)n1 (stereo unspecified)	i	-3%	-4%	2%
CN1Cc2c(cc(N3CCOCC3)nc2-c2cnn(C)c2)C1=O	i	8%[70.6 µM]	25µM*	?
COc1ccccc1-n1c(=O)c(C(=O)NCCc2ccc(F)cc2)nc2cccnc21	·	·	-22%	3%
COc1ccc(C(=O)N[C@@H]2CN(Cc3cccc(OC)c3)CCC[C@H]2O)cc1	i	-2%[70.6 µM]	-23%[174 µM]	-26%[172 µM]
Cc1ccc(CCNC(=O)c2nnn3c2COC(c2ccc(Cl)cc2)C3)cc1 (stereo unspecified)	i	9%	i	3%
CC(=O)Nc1cccc(-c2csc(CN3CCCC(C)(NC(C)=O)C3)c2)c1 (stereo unspecified)	i	-1%[70.6 µM]	-14%[138 µM]	?
O=C(NCc1ccccn1)c1nc2sccn2c1-c1cccc(C(F)(F)F)c1	·	·	32µM*	?
CNC(=O)c1cc(C2CC2)nc2onc(C3CCCN3C(=O)Nc3ccc(Cl)cc3)c12 (stereo unspecified)	·	·	-23%	-16%
COc1ccc(CN2CCOc3nc(-c4ccc(C(=O)N(C)C)cc4)ncc3C2=O)cc1	?	-18%[70.6 µM]	-11%[138 µM]	?
Cc1nn(-c2ccccc2)c2c1C(C1CC1)N(CC1CN(C(=O)N(C)C)C1)C2=O (stereo unspecified)	·	·	?	45µM*
COc1ccc(-c2nc(C3CN(C(=O)Nc4cccc(F)c4)C3)no2)cc1	i	?	-8%	-19%
COC1C(=O)N(c2cccc(F)c2)C12CCN(C(=O)C1CCOCC1)CC2 (stereo unspecified)	i	2%	-4%	-8%
SMILES	FLuc inh	hNpr1 antagonist	3T3 cytotox	HEK293 tox
CC(C)c1ccc(NC(=O)CN2CCCc3nc(-c4ccncc4)ncc3C2=O)cc1	·	·	-25%	?
COc1ccc2c(c1)C(COCc1ccc(C(=O)O)cc1)=CC(C)(C)CO2	·	·	?	i
COc1ccc(-c2cc(N3CCC(NC(=O)COc4ccccc4C)CC3)n[nH]2)cc1	i	?	25µM*	?
COc1ccc(NC(=O)C2(C)CCc3cnc(NCc4ccccc4)nc32)cn1 (stereo unspecified)	i	-1%[70.6 µM]	13µM*	?
CCCN(C)c1nccnc1OC1CCN(C(=O)c2ccn[nH]2)C1 (stereo unspecified)	22µM*	-3%	-28%	?
O=C(c1ccc(F)cc1F)N1CCN(c2cc(-c3ccc(F)cc3)[nH]n2)CC1	i	?	?	40µM*
O=C(c1ccc(F)cc1)N1CCC(OC2CCN(Cc3ccccc3)CC2)CC1	i	-16%	?	?
Cc1cc(C)n(CC(=O)N2CCC(Cc3ccc(CN4CCN(C)CC4)cc3)CC2)n1	·	·	-15%	?
COCCN1CCC2(C1)CN(C)c1ccc(C(=O)NCC3CC3)cc12 (stereo unspecified)	i	1%[70.6 µM]	?	-27%[172 µM]
CN1CC[C@H](N(Cc2ccccc2)C(=O)CC2CCCC2)C[C@H](O)C1	·	·	?	-26%
COC1CCN(c2cc(-c3cccnc3)nc3c(C)noc23)CC1	i	2%[70.6 µM]	?	-14%[172 µM]
O=C1Nc2ccc(-c3ccccc3)cc2C(=O)N2CCN(C(=O)c3ccccc3)C[C@H]12	i	-13%[70.6 µM]	?	89µM*
O=C1c2c(nc(COc3cccc(F)c3)n2Cc2ccccc2)NCCN1CCOc1ccccc1	i	-26%	35µM*	?
Cc1noc(-c2cccn3c(CNC(=O)c4ccccc4)nnc23)n1	i	-17%	-25%	-5%
CC(=O)NC1(C)CCN(Cc2ccc(-c3cccc(C(F)(F)F)c3)cc2)C1 (stereo unspecified)	63µM*	-15%[70.6 µM]	45µM*	50µM*
COc1ccccc1C(=O)NC[C@@H]1C=C(C)[C@H](Cc2nc3ccncc3[nH]2)C[C@H]1C(C)C	i	-19%[70.6 µM]	?	35µM*
COc1ccc(Nc2cnc3ccc(-c4ccccc4)nn23)cc1OC	i	-13%[70.6 µM]	?	63µM*
CC(C)CC(=O)N1CCOCC12CCN(CCCc1ccccc1)CC2	i	0%[70.6 µM]	?	?
